From PubChem BioAssay AID1159580 (chemical genetic matrix, 2015)
Several values for one entry are separate records, joined by “and”; a condition that tells them apart may be missing. Identical values can stand only once. Hit rate of the full screen: of about 5,500 compounds, about 2,000 (36%) were called active. Roughly 18% stayed inconclusive and do not appear here. No stated cut-off is given here; in the data, active means normalized growth mostly below about 0.91 (no sharp cut-off); inconclusive means no clear call, values can overlap the other calls; inactive means mostly above about 0.92. Some of the results follow.

Assay: chemical genetic growth profiling, strain panel (AID 1159580);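 further: tested at 20 µM; growth read once vehicle control cultures reached saturation at 30 °C; 1 = growth at the plate median or of vehicle wells; lower values mean less growth of the strain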
Conditions: S. cerevisiae deletion strains, growth OD

Measured: normalized growth

CN(C)CCN(Cc1ccccc1)c1ccccn1
inactive: locus YAL013W, strain DEP1, hits give low values 0.988 | locus YAL021C, strain ccr4, hits give low values 1.01 | locus YAL026C, strain drs2, hits give low values 1.01 | locus YAL030W, strain snc1, hits give low values 1.02 | locus YBL061C, strain skt5, hits give low values 1.01 | locus YBR009C, strain hhf1, hits give low values 0.963 | locus YBR021W, strain FUR4, hits give low values 0.99 | locus YBR023C, strain chs3, hits give low values 1.01 | locus YBR171W, strain sec66, hits give low values 1.02 | locus YBR229C, strain ROT2, hits give low values 1.01 | locus YBR231C, strain swc5, hits give low values 1.02 | locus YBR279W, strain paf1, hits give low values 1.01 | locus YCL011C, strain gbp2, hits give low values 1 | locus YCL016C, strain dcc1, hits give low values 0.997 | locus YCL029C, strain bik1, hits give low values 0.972 | locus YCL061C, strain MRC1, hits give low values 1.03 | locus YCL069W, strain vba3, hits give low values 1.01 | locus YCR088W, strain abp1, hits give low values 0.997 | locus YDL005C, strain med2, hits give low values 1.01 | locus YDL035C, strain GPR1, hits give low values 1.01 | locus YDL040C, strain nat1, hits give low values 1.02 | locus YDL074C, strain BRE1, hits give low values 1.02 | locus YDL101C, strain DUN1, hits give low values 0.987 | locus YDL134C, strain PPH21, hits give low values 1 | locus YDL185W, strain tfp1, hits give low values 0.946 | locus YDL192W, strain arf1, hits give low values 0.98 | locus YDR001C, strain nth1, hits give low values 1.01 | locus YDR069C, strain doa4, hits give low values 1.03 | locus YDR101C, strain arx1, hits give low values 0.988 | locus YDR137W, strain rgp1, hits give low values 1.01 | locus YDR150W, strain NUM1, hits give low values 0.981 | locus YDR159W, strain sac3, hits give low values 0.981 | locus YDR162C, strain NBP2, hits give low values 0.989 | locus YDR195W, strain ref2 1.02 | locus YDR297W, strain sur2, hits give low values 1.02 | locus YDR318W, strain mcm21, hits give low values 1.01 | locus YDR334W, strain swr1, hits give low values 1.01 | locus YDR335W, strain msn5, hits give low values 1.02 | locus YDR388W, hits give low values 1 | locus YDR392W, strain spt3, hits give low values 0.999 | locus YDR502C, strain sam2, hits give low values 1.02 | locus YEL003W, strain gim4, hits give low values 1.02 | locus YEL037C, strain rad23, hits give low values 1.02 | locus YEL061C, strain CIN8 (second series), hits give low values 1.02 | locus YEL061C, strain CIN8, hits give low values 0.992 | locus YER015W, strain faa2, hits give low values 1.01 | locus YER016W, strain bim1, hits give low values 0.964 | locus YER110C, hits give low values 0.973 | locus YER111C, strain swi4, hits give low values 1.02 | locus YER155C, strain BEM2 (second series), hits give low values 1.05 | locus YER155C, strain BEM2, hits give low values 1 | locus YER167W, strain BCK2, hits give low values 0.996 | locus YFR010W, strain ubp6, hits give low values 1.03 | locus YGL078C, strain dbp3, hits give low values 0.991 | locus YGL086W, strain mad1, hits give low values 0.992 | locus YGL167C, strain pmr1, hits give low values 1.01 | locus YGL173C, strain kem1, hits give low values 1.03 | locus YGL227W, strain vid30, hits give low values 1.01 | locus YGL240W, strain doc1, hits give low values 1.04 | locus YGL248W, strain PDE1, hits give low values 1.01 | locus YGL253W, strain hxk2, hits give low values 1 | locus YGR078C, strain PAC10, hits give low values 0.988 | locus YGR135W, strain pre9, hits give low values 1.01 | locus YGR229C, strain SMI1, hits give low values 1 | locus YGR252W, strain gcn5, hits give low values 1.14 | locus YHR013C, strain ard1, hits give low values 0.984 | locus YHR027C, strain rpn1, hits give low values 1 | locus YHR030C, strain SLT2, hits give low values 0.968 and 0.97 | locus YHR079C, strain IRE1 (second series), hits give low values 0.999 | locus YHR079C, strain IRE1, hits give low values 0.953 | locus YHR094C, strain hxt1, hits give low values 0.967 | locus YHR129C, strain ARP1, hits give low values 0.994 | locus YHR142W, strain chs7, hits give low values 1.01 | locus YHR200W, strain rpn10, hits give low values 1 | locus YIL066C, strain RNR3, hits give low values 1 | locus YIL073C, strain SPO22, hits give low values 0.928 | locus YIL125W, strain kgd1, hits give low values 0.976 | locus YIR030C, strain dcg1, hits give low values 0.994 | locus YJL092W, strain hpr5, hits give low values 1.03 | locus YJL095W, strain BCK1 (second series), hits give low values 1.01 | locus YJL095W, strain BCK1, hits give low values 0.96 and 0.975 | locus YJL115W, strain asf1, hits give low values 1.02 | locus YJL129C, strain trk1, hits give low values 1.02 | locus YJL134W, strain LCB3, hits give low values 0.998 | locus YJL154C, strain vps35, hits give low values 1.01 | locus YJL164C, strain tpk1, hits give low values 1 | locus YJL166W, strain qcr8, hits give low values 1.04 | locus YJL168C, strain set2, hits give low values 0.982 | locus YJL187C, strain SWE1 (second series), hits give low values 0.985 | locus YJR043C, strain POL32, hits give low values 1.01 | locus YJR066W, strain TOR1, hits give low values 0.947
